“And” between values parts separate entries of the source, which are not always exact repeats. Equal values may be shown once. Records with an inconclusive call do not appear. The source made the active and inactive calls. How the source made its calls, unless noted: active means hit-call score of the fitted dose curve at least 0.9, where 1 is the maximum; inactive means score below 0.9.
Assays:
[1] = read-out: Vascular cell adhesion molecule 1 (VCAM1), VCAM1 (gene 7412); assay: BSK_MyoF_VCAM1: BioMAP Diversity Plus: MyoF Assay for Vascular cell adhesion molecule 1 (VCAM1) Biomarker Activity (AID 2284231); conditions: primary human lung fibroblasts
Summary of the method: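 Primary human lung fibroblasts (BioMAP MyoF system) dosed with chemical, VCAM-1 measured by ELISA 24 hours later. Fitted in the positive direction against DMSO; parallel SRB staining assessed cytotoxicity.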

[2] = read-out: Collagen I, COL1A1 (gene 1277); assay: BSK_MyoF_CollagenI: BioMAP Diversity Plus: MyoF Assay for Collagen I Biomarker Activity (AID 2284238); conditions: primary human lung fibroblasts
Summary of the method: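 Primary human lung fibroblasts (MyoF system) treated 24 h; Collagen I quantified by ELISA and fitted in positive direction against DMSO. Parallel SRB total-protein staining assessed overt cytotoxicity.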

[3] = read-out: Collagen III, COL3A1 (gene 1281); assay: BSK_MyoF_CollagenIII: BioMAP Diversity Plus: MyoF Assay for Collagen III Biomarker Activity (AID 2284239); conditions: primary human lung fibroblasts
Summary of the method: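 Primary human lung fibroblasts (BioMAP MyoF system) exposed 24 h. Collagen III measured by ELISA; positive-direction fit relative to DMSO.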

[4] = CCTE_Mundy_HCI_hNP1_Casp3_7: CCTE's Caspase-Glo 3/7 Assay in human neuroprogenitor cells for Apoptosis, Mundy Lab (AID 2284240)
Summary of the method: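 Luminescent caspase-3/7 readout, 26.5 h post-dose, in human neural progenitor cells from WA09 embryonic stem cells. Cells grew 40–44 h at 37 °C, 5% CO2 before chemical addition. Activity analysed as signal increase over DMSO baseline.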

[5] = TAMU_HCS_1.5hr_SingleDonor1434_Cytotoxicity: Cytotoxicity Assessment using High-content Screening (HCS) Fluorescent Imaging for the Texas A&M University (TAMU) 1.5-hr Human Induced Pluripotent Stem Cell (iPSC)-derived Cardiotoxicity Assay (AID 2284234; active means hit-call score of the fitted dose curve at least 0.9, where 1 is the maximum)
Summary of the method: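 Human iPSC-derived cardiomyocytes dosed at 0.2, 1, 10, 100 uM final (0.5% DMSO) for 90 min at 37 C. Hoechst 33342-stained nuclei counted by 10x high-content imaging; POD is EC10, a 10% drop in total cell count versus DMSO.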

[6] = TAMU_PeakParms_SingleDonor1434_QT: Texas A&M University (TAMU) 1.5-hr Human Induced Pluripotent Stem Cell (iPSC)-derived Cardiomyocytes Calcium (Ca+2) Flux Assay for Cardiotoxicity: QT (decay-rise ratio) (AID 2284235; active means hit-call score of the fitted dose curve at least 0.9, where 1 is the maximum)
Summary of the method: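 iPSC-derived cardiomyocytes (single donor 1434) dosed at 0.2, 1, 10, 100 uM final in 0.5% DMSO, 90 min at 37C. Ca2+ flux fluorescence decay/rise ratio; EC05 (5% increase versus DMSO) as POD, excluding beat-arrest and severe-notch data.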

[7] = CCTE_Mundy_HCI_Cortical_NOG_NeuronCount: CCTE's Neurite Outgrowth Assay in rat cortical cells for Neuron Count, Mundy Lab (AID 2284236; active means hit-call score of the fitted dose curve at least 0.9, where 1 is the maximum;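 further: neurons counted by imaging betaIII-tubulin and Hoechst stained cortical cells; cells exposed to compound for about 48 hours before fixation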)
Summary of the method: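 Read-out: neuron number by high-content imaging of betaIII-tubulin (Alexa Fluor-488) and Hoechst-labelled rat primary cortical cells.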

For O=C(O)C(F)(F)C(F)(F)C(F)(F)C(F)(F)F, the outcome [1] was “inactive”, the outcome [2] was “inactive” and the outcome [3] was “inactive”.

For C=C(C)C(=O)OCCC(F)(F)C(F)(F)C(F)(F)C(F)(F)C(F)(C(F)(F)F)C(F)(F)F, the outcome [2] was “inactive” and the outcome [3] was “inactive”.

With OCCCC(F)(F)C(F)(F)C(F)(F)C(F)(F)C(F)(F)C(F)(F)C(F)(F)F the AC50 [2] was 49.1 µM (active) and 52.3 µM (active), the AC50 [3] was 46.9 µM (active) and 52.2 µM (active) and the outcome [4] was “inactive”.

For CC(C)(C)C(=O)CC(=O)C(F)(F)C(F)(F)C(F)(F)F, the outcome [2] was “inactive”, the outcome [3] was “inactive” and the outcome [4] was “inactive”.

With OC[C@@H](O)[C@@H](O)[C@H](O)[C@@H](O)CO the outcome [5] was “inactive”, the outcome [6] was “inactive” and the outcome [7] was “inactive”. The outcome [4] was “inactive”.

For C=CC(F)(F)C(F)(F)C(F)(F)C(F)(F)C(F)(F)C(F)(F)C(F)(F)C(F)(F)C=C, the outcome [2] was “inactive” and the outcome [3] was “inactive”.

For O=C(O)C=C(C(F)(F)F)C(F)(F)F, the AC50 [1] was 21.8 µM (active) and 16.2 µM (active), the outcome [2] was “inactive” and the outcome [3] was “inactive”.

In the case of CO[Si](OC)(c1ccccc1)c1ccccc1, the AC50 [1] is reported as 32.8 µM (active), the AC50 [2] is reported as 31.6 µM (active) and the AC50 [3] is reported as 31.6 µM (active).
